# An excerpt weighted towards active compounds, which were near 3% of everything screened.
# C2C12 statin: suppressors of simvastatin-induced myotoxicity in C2C12 myotubes; ATP luminescence, 48 h; scaled: DMSO 0, geranylgeraniol control 100; rescue of ATP level, % at 7.49 µM; hit rate 0.78% among 330,000;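 active = mean ATP rescue above about 67%, or every replicate alone reaching that limit, limit read from the data, passing the limit was not always enough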;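 note: myotubes were challenged with 10 µM simvastatin during compound exposure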
# esBAF inh: SWI/SNF esBAF complex inhibition | mouse ES cells, Bmi1-luciferase knock-in reporter, 24 h; 100% = twice the neutral-well signal | reporter increase, % at 12.5 µM | hit rate 2% among 350,000 | AID 602393; in the data active = activation above about 40%;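 note: 0% = median of the plate's neutral control wells and 100% = double that signal; a rise in the Bmi1 reporter signal indicates esBAF inhibition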
# MITF act: MITF TRPM1 promoter activation in melanoma cells; SK-MEL-5 TRPM1-promoter luciferase, 24 h; % of positive control, neutral wells = 0; hit rate 0.75% among 300,000; activation, % at 12.5 µM;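 active = mean activation of at least 80% with every replicate also reaching 80%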;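 note: 0% = neutral control wells and 100% = parthenolide positive control wells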
# Wnt act: activates Wnt/beta-catenin signaling in a reporter cell assay; activator, plate reader; activation, % at 9.35 µM; hit rate 1.2% among 300,000; AID 743398; in the data active = activation above about 30%, passing the limit was not always enough;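 note: 0% = neutral control wells and 100% = positive control wells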
# The depositor's hits bear a star; x = no result shown.
SMILES,C2C12 statin,esBAF inh,MITF act,Wnt act
C[C@H](CO)N1C[C@H](C)[C@H](CN(C)Cc2ccncc2)Oc2c(NC(=O)C3CCCCC3)cccc2C1=O,-2,-1,x,x
CC(=O)Nc1cc2c(cc1Cl)-c1ccccc1C2,-5,52*,19,0
CN(C)c1ccc(C(=O)OCC(=O)c2ccc[nH]2)cc1,0,72*,137*,9
S=C(c1ccc(-c2ccccc2Cl)o1)N1CCCCC1,x,x,67,x
COc1ccc(S(=O)(=O)N(C)C[C@H]2Oc3ccc(NC(=O)Cc4ccccc4)cc3CC(=O)N([C@@H](C)CO)C[C@H]2C)cc1,-4,-2,x,x
C=CCn1c(-c2cc(-c3ccccc3)sc2N)n[nH]c1=S,x,x,x,41*
COC(=O)c1ccc2c(c1)c(C#Cc1ccccc1)c(-c1ccccc1)n2C,4,47*,80,-1
C[C@@H]1CCCCO[C@H](CN(C)C(=O)C2CCCCC2)[C@H](C)CN([C@H](C)CO)C(=O)c2cc(N(C)C)ccc2O1,-22,3,x,x
Cc1ccc(-c2nc3ccc(Br)cn3c2Cc2cccc(F)c2)cc1,-3,51*,x,-2
C[C@@H]1CN([C@@H](C)CO)C(=O)Cc2cc(NS(C)(=O)=O)ccc2O[C@H]1CN(C)Cc1ccc(C(F)(F)F)cc1,-18,2,x,x
CCCN1C[C@H](C)[C@@H](OC)CN(C)C(=O)c2ccc(NC(=O)CC)cc2OC[C@H]1C,-1,1,x,x
CCC(=O)Nc1ccc2c(c1)C(=O)N(C)[C@H]1CC[C@H](CC(=O)NCCc3ccncc3)O[C@H]1CO2,0,6,x,x
Cc1cc(O)ccc1N/C=C/c1onc(C)c1[N+](=O)[O-],x,x,26,60*
CCCCCc1ccc(-c2cn(CC3CCCCC3)nn2)cc1,-1,-2,18,-2
CC(=O)c1ccc(NC(=O)CNCc2cccs2)cc1,4,54*,67,14
CC(C)n1nnnc1SCC(=O)c1ccc2c(c1)OCCO2,-1,47*,77,30
C[C@@H]1CN([C@H](C)CO)C(=O)c2c(c3ccccc3n2C)-c2ccccc2CO[C@H]1CN(C)C(=O)Nc1ccc2c(c1)OCO2,51,81*,x,x
c1ccc(-c2csc(-c3cccnc3)n2)cc1,x,x,31,-1
NC(=O)C1CCN(c2ccc3c(c2)S(=O)(=O)c2ccccc2C3=O)CC1,18,7,31,8
CN1CCC[C@H]1CCNc1ccc2c(=O)c3ccccc3n(C)c2c1,-8,64*,57,17
C[C@@H]1CCCCO[C@@H](CN(C)C(=O)c2ccncc2)[C@@H](C)CN([C@H](C)CO)C(=O)c2cc(NC(=O)c3ccccc3)ccc2O1,x,-4,x,x
O=C1NC(Cc2c[nH]c3ccccc23)C(=O)N1Cc1ccccc1 (stereo unspecified),-1,-1,-13,-8
O=C(Nc1sc2c(c1C(=O)O)CCCC2)c1cccc(Cl)c1,-19,73*,3,26
COc1ccc(-c2ccc([C@H]3[C@@H](C#N)N(C(=O)c4cccc(F)c4)[C@@H]3CO)cc2)cc1,23,51*,x,x
CN(CC(=O)N1CCCCCC1)S(=O)(=O)c1ccc(F)cc1,7,54*,31,8
SMILES,C2C12 statin,esBAF inh,MITF act,Wnt act
O=C(Nc1ccc(F)c(F)c1)c1oc2ccccc2c1NC(=O)C1CCCO1 (stereo unspecified),12,32,30,5
COc1ccc(CN(C(=O)c2cc3ccccc3oc2=O)C2CCS(=O)(=O)C2)cc1OC (stereo unspecified),1,62*,73,22
COc1ccc(-c2c(C)c3ccc(OCC(C)=O)cc3oc2=O)cc1,x,68*,x,27
C[C@@H]1CN([C@H](C)CO)C(=O)Cc2cc(NC(=O)C3CC3)ccc2O[C@@H]1CN(C)CC1CCCCC1,1,-1,x,x
CCCC#Cc1cnc2c(c1)C(=O)N([C@@H](C)CO)C[C@@H](C)[C@@H](CN(C)C(=O)NCCC)O2,1,1,x,x
C[C@H](CO)N1C[C@H](C)[C@@H](CN(C)C(=O)c2ccncc2)OCCCC[C@H](C)Oc2ccc(NS(=O)(=O)c3ccccc3)cc2C1=O,x,0,x,x
CCC1(c2ccccc2)NC(=S)N(c2ccc(C)cc2)N1 (stereo unspecified),3,45*,13,2
Fc1cccc(/C=N/Nc2ccccn2)c1,x,x,97*,16
N/C(=N\OC(=O)Cc1cccc2ccccc12)c1ccccn1,x,x,79,42*
CCC(=O)N(C)C[C@@H]1Oc2ncc(-c3ccccc3C)cc2C(=O)N([C@H](C)CO)C[C@@H]1C,18,-4,x,x
Cc1ccc(S(=O)(=O)Nc2ccc3c(c2)C(=O)N([C@@H](C)CO)C[C@@H](C)[C@H](CN(C)Cc2ccc(Cl)c(Cl)c2)O3)cc1,95*,7,x,x
C[C@H](CO)N1C[C@H](C)[C@@H](CN(C)C(=O)Nc2ccc(C(F)(F)F)cc2)Oc2ccc(NC(=O)C3CCCCC3)cc2CC1=O,-32,-5,x,x
